Reference: PubChem BioAssay (EPA / NIEHS)
Several values for one entry are separate records, joined by “and”; a condition that tells them apart may be missing. Equal entries are not always repeated. Records with an inconclusive call do not appear. A structure can be active in one record and inactive in another. Activity calls are given as the source filed them. How the source made its calls, unless noted: active means hit-call score of the fitted dose curve at least 0.9, where 1 is the maximum; inactive means score below 0.9.

Tests used:
DIO2 (gene 1734) = assay: CCTE_GLTED_hDIO2: CCTE's human Deiodinase 2 (DIO2) Inhibition Assay, Great Lakes Toxicology and Ecology Division (GLTED) Lab (AID 2284050; active means hit-call score of the fitted dose curve at least 0.9, where 1 is the maximum)
How it was run: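 Readout: absorbance from Sandell-Kolthoff detection of free iodide released by human DIO2 during a 3 h incubation with chemical. Cell-free format, n=3; activity fitted relative to DMSO negative control.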

DIO3 (gene 1735) = assay: CCTE_GLTED_hDIO3: CCTE's human Deiodinase 3 (DIO3) Inhibition Assay, Great Lakes Toxicology and Ecology Division (GLTED) Lab (AID 2284055; active means hit-call score of the fitted dose curve at least 0.9, where 1 is the maximum;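 further: potency is for inhibition seen as loss of released iodide signal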)
How it was run: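 hDIO3 (adenovirus-expressed) + test chemical, 3 h incubation; free iodide quantified by Sandell-Kolthoff reaction, absorbance read-out. DMSO negative control, n=3.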

[1] = CCTE_Shafer_MEA_acute_network_burst_percentage: CCTE's Neural Acute Assay for Percentage of Network Bursts, Shafer Lab (AID 2284022);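 further: curves fitted for loss so actives lower network burst percentage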
How it was run: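 Rat primary cortical neuron networks on 48-well MEA plates, DIV 13 or 15, treated acutely with compound (0.03-40 uM, at least three wells). Percent of spikes within network bursts compared between 40-min recordings before and during exposure at 37 C, expressed as percent change.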

[2] = CCTE_Shafer_MEA_acute_cross_correlation_HWHM: CCTE's Neural Acute Assay for Cross Correlation at Half Width at Half Maximum, Shafer Lab (AID 2284026);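 further: percent change per well from pre-dose baseline in spike cross-correlogram half width; hits are a decrease in cross-correlogram half width relative to DMSO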;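 on outcome: spontaneous network firing of rat primary cortical neurons on multiwell microelectrode arrays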
How it was run: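 Rat primary cortical neurons on 48-well MEA plates; 40-min baseline and 40-min post-exposure recordings at 37 C on DIV 13 or 15, compounds 0.03-40 uM. Spikes detected at 8x rms noise; percent change in cross-correlogram HWHM per well vs baseline.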

[3] = CCTE_Deisenroth_AIME_384WELL_CTox_Inactive: Cytotoxicity Assessment (CTOX) in CCTE's 384-well Estrogen Receptor Transactivation Assay without AIME metabolic competence (metabolism negative), Deisenroth Lab (AID 2284039; active means hit-call score of the fitted dose curve at least 0.9, where 1 is the maximum;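 further: cell viability via live-cell protease substrate cleaved to fluorescent probe; cells exposed 24 h to medium preincubated 2 h with alginate-water beads without S9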)
How it was run: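 Fluorescence from a live-cell protease substrate, read after 24 h in VM7Luc4E2 cells, indicated viability. Test medium came from a 2 h AIME step without hepatic S9 (alginate-water microspheres); concentrations spanned 0.002 - 200 uM, single technical replicate per run.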

[4] = CCTE_Shafer_MEA_dev_firing_rate_mean: CCTE's Neural Network Formation Assay for Mean Firing Rate, Shafer Lab (AID 2284031);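 on AC50: curve fitted for loss of firing so AC50 reflects decreased mean firing rate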
How it was run: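 Read-out: spike count/recording length, averaged over active electrodes, then AUC across days 5, 7, 9, 12. Rat cortical cultures on MEA; continuous 12-day exposure, media and treatment renewed DIV 5, 9; DMSO baseline.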

[5] = CCTE_Shafer_MEA_dev_per_burst_spike_percent: CCTE's Neural Network Formation Assay for Percent of Spikes in a Burst, Shafer Lab (AID 2284032);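 on AC50: fitted as a decrease in burst spike percentage below DMSO baseline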
How it was run: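 Value is trapezoidal AUC over recordings on days 5, 7, 9 and 12 of the well-mean fraction of spikes falling in single-electrode bursts; rat cortical cultures exposed continuously from plating, treatment renewed DIV 5 and 9, fitted downward against DMSO.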

[6] = CCTE_Shafer_MEA_dev_bursting_electrodes_number: CCTE's Neural Network Formation Assay for Number of Bursting Electrodes, Shafer Lab (AID 2284043; active means hit-call score of the fitted dose curve at least 0.9, where 1 is the maximum;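 on AC50: potency is for loss of bursting electrodes relative to DMSO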)
How it was run: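 Counted: electrodes with burst rate ≥1 per 2 min in each well. Cells: primary rat cortex, 1.5 x 10^5/well, on 16-electrode MEA wells. Exposure: DIV 0–12, compound renewed DIV 5 and 9. Recording days 5, 7, 9, 12; AUC vs DMSO baseline.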

[7] = CCTE_Shafer_MEA_dev_per_burst_interspike_interval: CCTE's Neural Network Formation Assay for Burst Interspike Interval, Shafer Lab (AID 2284044);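 on AC50: potency for a decrease of within-burst interspike interval below DMSO level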
How it was run: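 Primary rat cortical neurons on 48-well MEA plates, exposed from day 0 through day 12, treatment renewed at DIV 5 and 9. Within-burst interspike interval recorded days 5, 7, 9, 12, well-averaged, summarised as AUC; negative fit versus DMSO.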

[8] = CCTE_Shafer_MEA_dev_burst_duration_mean: CCTE's Neural Network Formation Assay for Mean Burst Duration, Shafer Lab (AID 2284045)
How it was run: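 Network-formation assay in primary rat cortical neurons; treatment spans twelve days of development. Mean burst duration per well is integrated by trapezoidal AUC and fitted in the loss-of-signal direction against DMSO baseline.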

[9] = CCTE_Shafer_MEA_dev_interburst_interval_mean: CCTE's Neural Network Formation Assay for Mean Interburst Interval, Shafer Lab (AID 2284046);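 further: well-mean interburst interval of bursting electrodes as AUC over four recording days; curve fitted for decrease in interburst interval relative to DMSO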
How it was run: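 Network formation assay in primary rat cortical cultures, exposed from DIV 0 to 12. Mean interburst interval per well, integrated as AUC over four recordings.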

[10] = CCTE_Shafer_MEA_dev_inter_network_spike_interval_mean: CCTE's Neural Network Formation Assay for Mean Inter-network Spike Interval, Shafer Lab (AID 2284047)
How it was run: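 Compound was given at plating to primary rat cortical neurons and renewed with full medium changes on DIV 5 and 9. Extracellular activity was recorded on days 5, 7, 9, 12; AUC values were fitted for loss relative to DMSO control.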

[11] = CCTE_Shafer_MEA_dev_network_spike_number: CCTE's Neural Network Formation Assay for Number of Network Spikes, Shafer Lab (AID 2284048);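 further: synchronized bursts across electrodes counted on days 5 7 9 12 and integrated as AUC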
How it was run: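 Extracellular recordings from 16-electrode wells track network formation in rat cortical cultures under continuous treatment from plating. The endpoint is network spike number, expressed as AUC across DIV 5–12 relative to DMSO vehicle.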

[12] = CCTE_Shafer_MEA_dev_network_spike_duration_std: CCTE's Neural Network Formation Assay for Standard Deviation of Network Spike Duration, Shafer Lab (AID 2284052);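 further: area under curve of spike duration SD across recording days 5 to 12; hits are decreases in network spike duration SD versus DMSO vehicle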
How it was run: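 Developing networks of rat cortical neurons were exposed over twelve days in vitro on 48-well MEA plates. Trapezoidal AUC of recordings (DIV 5–12) was analysed for signal loss relative to DMSO vehicle.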

[13] = CCTE_Shafer_MEA_dev_per_network_spike_spike_number_mean: CCTE's Neural Network Formation Assay for Mean Number of Spikes in a Network Spike, Shafer Lab (AID 2284053)
How it was run: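 First, rat cortical cells (1.5 x 10^5/well) were seeded onto MEA wells; second, dosing began at plating and was refreshed on DIV 5 and 9; finally, network-spike spike counts across DIV 5–12 were summarized as AUC.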

[14] = CCTE_Shafer_MEA_dev_per_network_spike_spike_percent: CCTE's Neural Network Formation Assay for Percent of Spikes in a Network Spike, Shafer Lab (AID 2284054)
How it was run: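 Developing networks of rat cortical neurons are dosed at day 0 and recorded extracellularly four times up to day 12. The endpoint is the area under the curve of percent spikes in network spikes, fitted in the negative direction relative to DMSO.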

[15] = CCTE_Deisenroth_AIME_384WELL_CTox_Active: Cytotoxicity Assessment (CTOX) in CCTE's 384-well Estrogen Receptor Transactivation Assay with AIME metabolic competence (metabolism positive), Deisenroth Lab (AID 2284037; active means hit-call score of the fitted dose curve at least 0.9, where 1 is the maximum;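 further: chemicals first conditioned 2 h by alginate-bound induced rat liver S9 before cells; activity means signal loss indicating cell death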)
How it was run: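 VM7Luc4E2 breast cells received medium pre-incubated 2 h with chemical over alginate microspheres holding induced male Sprague Dawley rat liver S9; viability read 24 h later by protease-substrate fluorescence. Loss of signal, bidirectional fit, 0.002–200 uM.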

[16] = target: Estrogen receptor (Homo sapiens) (UniProt P03372); assay: CCTE_Deisenroth_AIME_384WELL_LUC_Shift: CCTE's 384-well Estrogen Receptor Transactivation Assay with AIME metabolic competence data shift (ERTA luciferase; difference in metabolism positive and negative), Deisenroth Lab (AID 2284041);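 further: shift is response with S9 minus without S9 so positive means metabolism raised ER signal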
Chain of Estrogen receptor (Homo sapiens) (P03372 whole entry, looked up): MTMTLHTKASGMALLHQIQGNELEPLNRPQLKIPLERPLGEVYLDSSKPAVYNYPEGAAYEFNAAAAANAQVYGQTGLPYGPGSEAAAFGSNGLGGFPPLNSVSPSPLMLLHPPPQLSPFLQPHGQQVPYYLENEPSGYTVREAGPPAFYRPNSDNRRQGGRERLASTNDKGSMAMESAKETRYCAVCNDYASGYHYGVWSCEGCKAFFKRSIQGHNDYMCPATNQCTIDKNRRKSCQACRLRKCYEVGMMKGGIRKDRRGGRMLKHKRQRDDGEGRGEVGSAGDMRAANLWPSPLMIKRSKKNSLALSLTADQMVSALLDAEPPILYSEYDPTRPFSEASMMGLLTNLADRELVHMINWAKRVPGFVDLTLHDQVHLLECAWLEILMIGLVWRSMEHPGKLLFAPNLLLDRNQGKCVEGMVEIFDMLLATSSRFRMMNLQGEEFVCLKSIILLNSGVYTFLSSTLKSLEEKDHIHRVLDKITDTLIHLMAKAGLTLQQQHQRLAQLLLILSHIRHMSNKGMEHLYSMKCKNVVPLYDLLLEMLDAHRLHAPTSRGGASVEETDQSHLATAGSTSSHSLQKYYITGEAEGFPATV
How it was run: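 Here, parent compounds undergo 2 h phase I metabolism by PB/BNF-induced rat S9 before 24 h transactivation in VM7Luc4E2 cells; the curve models S9-positive minus S9-negative response over a 10-point series.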

In the case of `CCNc1nc(Cl)nc(NC(C)(C)C#N)n1`, the outcome (DIO2 (gene 1734)) is reported as “inactive” and the AC50 (DIO3 (gene 1735)) is reported as 21.5 µM (active).
In the case of `CCCOCC(=Nc1ccc(Cl)cc1C(F)(F)F)n1ccnc1`, the outcome [1] is reported as “inactive”, the AC50 [2] is reported as 1.6 µM (active) and the AC50 (DIO2 (gene 1734)) is reported as 2.92 µM (active). For the same compound, the AC50 (DIO3 (gene 1735)) was 2.38 µM (active).
For `CCC(CC)Nc1c([N+](=O)[O-])cc(C)c(C)c1[N+](=O)[O-]`, the outcome [3] was “inactive”.
With `CC(Oc1cccc(Cl)c1)C(=O)O` (configuration not stated) the outcome [4] was “inactive”, the outcome [5] was “inactive” and the outcome [6] was “inactive”. For the same compound, the outcome [7] was “inactive”, the outcome [8] was “inactive” and the outcome [9] was “inactive”. The outcome [10] was “inactive”, the outcome [11] was “inactive” and the outcome [12] was “inactive”. For the same compound, the outcome [13] was “inactive” and the outcome [14] was “inactive”.
With `N#CSCSC#N` the AC50 [1] was 30.5 µM (active), the outcome [2] was “inactive” and the outcome [15] was “inactive”. The outcome [3] was “inactive”.
In the case of `CSc1nc(NC(C)C)nc(NC(C)C)n1`, the outcome [3] is reported as “inactive” and the outcome [16] is reported as “inactive”.
With `COc1ccc(C(=CC(=O)N2CCOCC2)c2ccc(Cl)cc2)cc1OC` the outcome [15] was “inactive” and the outcome [3] was “inactive”.
In the case of `CC(C1CC1)C(O)(Cn1cncn1)c1ccc(Cl)cc1` (configuration not stated), the outcome [3] is reported as “inactive”.
In the case of `CCOP(=O)(SC(C)CC)N1CCSC1=O` (configuration not stated), the outcome [4] is reported as “inactive”, the outcome [5] is reported as “inactive” and the outcome [15] is reported as “inactive”. For the same compound, the outcome [3] was “inactive”, the outcome [7] was “inactive” and the outcome [8] was “inactive”. The outcome [9] was “inactive”, the outcome [10] was “inactive” and the outcome [11] was “inactive”. For the same compound, the outcome [12] was “inactive”, the outcome [13] was “inactive” and the outcome [14] was “inactive”.
For `CCCSP(=O)(OCC)Oc1ccc(Br)cc1Cl` (configuration not stated), the outcome [4] was “inactive”, the outcome [5] was “inactive” and the outcome [15] was “inactive”. The outcome [3] was “inactive”, the outcome [6] was “inactive” and the outcome [7] was “inactive”. The outcome [8] was “inactive”, the outcome [9] was “inactive” and the outcome [10] was “inactive”. For the same compound, the outcome [11] was “inactive”, the outcome [12] was “inactive” and the outcome [13] was “inactive”. The outcome [14] was “inactive”.
In the case of `CCCCSP(=O)(SCCCC)SCCCC`, the AC50 [4] is reported as 66.3 µM (active) and 11.5 µM (active), the AC50 [5] is reported as 31.1 µM (active) and 49.9 µM (active) and the AC50 [6] is reported as 32 µM (active) and 15.8 µM (active). The AC50 [7] was 50 µM (active) and 18.8 µM (active), the outcome [8] was “inactive” and the AC50 [9] was 63.3 µM (active) and 49.9 µM (active). For the same compound, the outcome [10] was “inactive”, the outcome [11] was “inactive” and the outcome [12] was “inactive”. The AC50 [13] was 50 µM (active) and 17 µM (active) and the AC50 [14] was 68.3 µM (active) and 49.9 µM (active).
With `CCOP(=S)(OCC)Oc1ccc([N+](=O)[O-])cc1` the outcome [4] was “inactive”, the outcome [5] was “inactive” and the outcome [6] was “inactive”. For the same compound, the outcome [7] was “inactive”, the outcome [8] was “inactive” and the outcome [9] was “inactive”. The outcome [10] was “inactive”, the outcome [11] was “inactive” and the outcome [12] was “inactive”. The outcome [13] was “inactive” and the outcome [14] was “inactive”.
For `CCOP(=S)(OCC)Oc1cc(C)nc(C(C)C)n1`, the AC50 [4] was 50 µM (active), the outcome [4] was “inactive” and the AC50 [5] was 50 µM (active). The outcome [5] was “inactive”, the AC50 [6] was 60.2 µM (active) and the outcome [7] was “inactive”. For the same compound, the outcome [8] was “inactive”, the outcome [9] was “inactive” and the outcome [10] was “inactive”. The outcome [11] was “inactive”, the outcome [12] was “inactive” and the AC50 [13] was 16.1 µM (active). For the same compound, the outcome [13] was “inactive”, the AC50 [14] was 77 µM (active) and the outcome [14] was “inactive”.
With `CCOP(=O)(OCC)Oc1cc(C)nc(C(C)C)n1` the outcome [4] was “inactive”, the outcome [5] was “inactive” and the outcome [6] was “inactive”. For the same compound, the outcome [7] was “inactive”, the outcome [8] was “inactive” and the outcome [9] was “inactive”. The outcome [10] was “inactive”, the outcome [11] was “inactive” and the outcome [12] was “inactive”. For the same compound, the outcome [13] was “inactive” and the outcome [14] was “inactive”.
In the case of `CCC(=O)Nc1ccc(Cl)c(Cl)c1`, the AC50 [15] is reported as 19.8 µM (active) and the outcome [3] is reported as “inactive”.
